# Source: PubChem BioAssay (NCATS)
# Records with an inconclusive call do not appear. Where a call stands in place of a potency, no number is given. Calls of active or inactive are those of the source. The call rests on the fitted dose curve; in most records, active means well fitted cell-killing curve with a large enough effect; inconclusive means small, poorly fitted or top-dose-only effect; inactive means flat fitted curve, though single readings scatter.
# Assay: qHTS of pediatric cancer cell lines to identify multiple opportunities for drug repurposing: Primary screen for control Hh wild type fibroblast cells (AID 1347106);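 further: a drop in luminescence marks cytotoxicity and a rise apparent proliferation; nearly all actives have a fitted effect of over 55% in size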
# Conditions: Hh wild-type fibroblast viability, CellTiter-Glo luminescence, 48 h; series mostly up to 46 µM
# Procedure, shortened: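 Viability after 48 h compound treatment at 37C, 500-1,000 cells/well, read as ATP luminescence with CellTiter-Glo. Primary screens used 11-point (MIPE, 0.78 nM-46 µM) or 8-point (NPC, 0.59 nM-46 µM) final concentrations; follow-up screens used 11-point dilutions.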
row,Structure (SMILES),Potency
1,C[N+]1(CC2COC(c3ccccc3)(C3CCCCC3)O2)CCCCC1 (stereo unspecified),inactive
2,C=C[C@H]1CN2CC[C@H]1C[C@H]2[C@H](O)c1ccnc2ccc(OC)cc12,inactive
3,CN(C)C(=O)Nc1ccc(Cl)c(Cl)c1,inactive
4,C[C@@H](O)[C@H]1C(=O)N2C(C(=O)O)=C(S[C@@H]3CN[C@H](CNS(N)(=O)=O)C3)[C@H](C)[C@H]12,inactive
5,CCOCCn1c(N2CCCN(C)CC2)nc2ccccc21,inactive
6,N#C/C(=C1\SCC(c2ccccc2Cl)S1)n1ccnc1 (stereo unspecified),inactive
7,Cc1ccc(O)c([C@H](CCN(C(C)C)C(C)C)c2ccccc2)c1,inactive
8,CCCCC(CC)COC(=O)c1ccc(N(C)C)cc1 (stereo unspecified),inactive
9,N#CCC(=O)NN,inactive
10,Cc1cc(NS(=O)(=O)c2ccc(N)cc2)nc(C)n1,inactive
11,COc1cc(N)c(Cl)cc1C(=O)NC1CCN(Cc2ccccc2)CC1,inactive
12,CCCCN=C(N)N=C(N)N,inactive
13,CC(C)Cc1ccc(CC(=O)O)cc1,inactive
14,Oc1c(Cl)cc(Cl)c(Cl)c1Cc1c(O)c(Cl)cc(Cl)c1Cl,inactive
15,CCN(CC)CCOc1ccccc1C(=O)CCc1ccccc1,inactive
16,CC(C)n1c(/C=C/[C@@H](O)C[C@@H](O)CC(=O)O)c(-c2ccc(F)cc2)c2ccccc21,inactive
17,CC(=O)Nc1ccc(S(=O)(=O)Nc2ccc([N+](=O)[O-])cc2)cc1,inactive
18,Cc1c[nH]c2ccccc12,inactive

row,Structure (SMILES),Potency
1,CCCCCCCCOc1ccc(C(=O)c2ccccc2)c(O)c1,inactive
2,Nc1nc(-c2ccccc2)c(Br)c(=O)[nH]1,inactive
3,OC(C#CCN1CCCC1)(c1ccccc1)c1ccccc1,inactive
4,Nc1ccc(S(=O)(=O)NCc2ccccc2)cc1,inactive
5,CC(C)Nc1cccnc1N1CCN(C(=O)c2cc3cc(NS(C)(=O)=O)ccc3[nH]2)CC1,inactive
6,NS(=O)(=O)c1cc2c(cc1Cl)NC(CC1CCCC1)NS2(=O)=O (stereo unspecified),inactive
7,C=C1c2cccc(O)c2C(O)=C2C(=O)[C@]3(O)C(O)=C(C(N)=O)C(=O)[C@@H](N(C)C)[C@@H]3[C@@H](O)[C@H]12,inactive
8,Cc1cc(CC(=O)O)c(C)n1-c1ccc(Cl)cc1,inactive
9,CO[C@]12C[C@@H](COC(=O)c3cncc(Br)c3)CN(C)[C@@H]1Cc1cn(C)c3cccc2c13,inactive
10,O=C(NC1CCN(CCc2c[nH]c3ccccc23)CC1)c1ccccc1,inactive
11,Clc1cccc(C(c2ccc3nc[nH]c3c2)n2ccnc2)c1 (stereo unspecified),inactive
12,Cc1c(-c2ccccc2)oc2c(C(=O)OCCN3CCCCC3)cccc2c1=O,inactive
13,O=C(O)C(Cc1cc(I)c(O)c(I)c1)c1ccccc1 (stereo unspecified),inactive
14,CC(C)(C)NCC(O)COc1cccc2c1C[C@H](O)[C@H](O)C2 (stereo partly specified),inactive
15,Cc1nc(-c2ccc(Cl)cc2)oc1COC(C)(C)C(=O)O,inactive
16,NCc1ccccc1Sc1ccccc1CO,inactive
17,C[N+]1(C)CCC(=C(c2ccccc2)c2ccccc2)CC1,inactive
18,CCO[C@@H]1O[C@H](C(COCc2ccccc2)OCc2ccccc2)[C@H](OCc2ccccc2)[C@H]1O (stereo partly specified),inactive
